This passage reports growth inhibition, inhibition and outcome results from PubChem BioAssay.

Test [1] can be described thus: antimalarial activity against Dd2 strain (AID 2302;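 active = growth inhibition above 50% at the single 2 µM test dose, taken to imply half-maximal potency below 2 µM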;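 also: 0% = DMSO untreated growth and 100% = chloroquine plus artemisinin killed control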). As to conditions: P. falciparum Dd2 in RBCs, LDH growth readout, 72 h; at 2 µM; stronger effect = higher value.
Test [2] in a line: human hepatoma cell viability loss – ATP luminescence, cytotoxicity control for P. falciparum antimalarial project, primary screen (AID 2303;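 active = inhibition above 50%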;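 also: 0% = DMSO wells and 100% = digitonin-killed cells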). Particulars: HepG2 viability, 24-48 h, at 10 µM, stronger effect = higher value.
For test [3], the target named is L-lactate dehydrogenase (Plasmodium falciparum (isolate CDC / Honduras)) (UniProt Q27743). The experiment in a line: PfLDH activity inhibition – cell lysate, 3D7 strain, counter-screen for P. falciparum growth inhibition project (AID 2304).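 Also: 0% = vehicle and 100% = reference inhibitor.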 As to conditions: P. falciparum 3D7 crude extract, LDH APAD/NBT absorbance; at 2 µM; stronger effect = higher value. Background: Counterscreens check selectivity or assay interference.

A short description of test [4]: inhibition of 3D7 malaria parasite growth – strain 3D7 (AID 2306).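 Also: 0% = DMSO wells and 100% = chloroquine plus artemisinin control wells.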 As to conditions: P. falciparum 3D7 erythrocytic growth, LDH absorbance, 72 h; at 2 µM; stronger effect = higher value.
The target in test [5] is Calcium-dependent protein kinase 1 (Plasmodium falciparum (isolate 3D7)) (UniProt P62344). The experiment in a line: PfCDPK1 kinase inhibitors, biochemical, TCAMS library (AID 1159585; cut-off not given, nearly all actives have IC50 up to about 0.98 µM;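 also: inhibitors leave more ATP so luminescence rises with inhibition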). Particulars: recombinant PfCDPK1, Kinase-Glo ATP depletion luminescence. In general terms: Kinase-Glo measures the ATP left after a reaction by luminescence.
Test [6] concerns the target Plasmodium falciparum protein kinase 6 (PK6, PF3D7_1337100) (UniProt Q8IDW1). The experiment in a line: PfPK6 kinase inhibitors, biochemical, TCAMS library (AID 1159586). As to conditions: recombinant PfPK6, Kinase-Glo ATP depletion luminescence.
In test [7] the target is Protein kinase 7 (PK7), Plasmodium falciparum 3D7 (PF3D7_0213400) (UniProt Q7YTF7). The experiment in a line: inhibition of Plasmodium PK7 catalytic activity – biochemical, TCAMS antimalarial set, Kinase-Glo luminescence (AID 1159587). As to conditions: recombinant PfPK7, Kinase-Glo ATP depletion luminescence.
Test [8] deals with Calcium-dependent protein kinase 4 (Plasmodium falciparum (isolate 3D7)) (UniProt Q8IBS5). Put plainly: PfCDPK4 kinase inhibitors, biochemical, TCAMS library (AID 1159588; cut-off not given, nearly all actives have IC50 up to about 0.91 µM). Particulars: recombinant PfCDPK4, Kinase-Glo ATP depletion luminescence.

Molecules are shown by their SMILES. A number with no mark means an inactive call. For part of these data: Entries with a potency or affinity are not part of this list. Activity calls are given as the source filed them. Unless noted, no rule for the calls is given here.

Chain of Calcium-dependent protein kinase 1 (Plasmodium falciparum (isolate 3D7)) (P62344 whole entry, looked up): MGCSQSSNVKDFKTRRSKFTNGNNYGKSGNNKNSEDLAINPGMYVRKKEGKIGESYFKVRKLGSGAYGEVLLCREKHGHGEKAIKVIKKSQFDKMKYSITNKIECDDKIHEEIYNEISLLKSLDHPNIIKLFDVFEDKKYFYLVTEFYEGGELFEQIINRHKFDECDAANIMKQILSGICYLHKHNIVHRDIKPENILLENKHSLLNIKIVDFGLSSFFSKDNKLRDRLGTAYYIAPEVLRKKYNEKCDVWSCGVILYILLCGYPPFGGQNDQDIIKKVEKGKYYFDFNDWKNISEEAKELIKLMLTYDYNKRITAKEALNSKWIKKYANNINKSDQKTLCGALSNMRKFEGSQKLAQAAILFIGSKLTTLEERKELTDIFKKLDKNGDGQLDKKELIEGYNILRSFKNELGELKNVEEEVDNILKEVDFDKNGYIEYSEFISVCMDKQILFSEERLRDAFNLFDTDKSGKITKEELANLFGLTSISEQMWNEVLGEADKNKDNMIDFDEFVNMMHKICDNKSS
Chain of Calcium-dependent protein kinase 4 (Plasmodium falciparum (isolate 3D7)) (Q8IBS5 whole entry, looked up): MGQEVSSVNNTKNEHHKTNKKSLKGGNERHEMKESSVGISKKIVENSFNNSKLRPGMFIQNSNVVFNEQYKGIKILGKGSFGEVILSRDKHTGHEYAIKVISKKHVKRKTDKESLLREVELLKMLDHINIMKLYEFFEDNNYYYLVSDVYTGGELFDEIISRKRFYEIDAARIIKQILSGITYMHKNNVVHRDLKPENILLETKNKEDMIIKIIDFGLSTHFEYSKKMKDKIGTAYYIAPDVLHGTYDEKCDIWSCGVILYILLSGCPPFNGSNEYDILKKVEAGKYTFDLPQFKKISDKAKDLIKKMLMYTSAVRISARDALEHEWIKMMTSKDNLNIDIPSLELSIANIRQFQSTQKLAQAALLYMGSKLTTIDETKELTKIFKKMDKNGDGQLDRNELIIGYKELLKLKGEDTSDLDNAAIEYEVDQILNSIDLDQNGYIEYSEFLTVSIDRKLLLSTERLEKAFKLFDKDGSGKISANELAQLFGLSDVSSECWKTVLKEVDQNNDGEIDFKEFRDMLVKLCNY
Chain of Protein kinase 7 (PK7), Plasmodium falciparum 3D7 (PF3D7_0213400) (Q7YTF7 1-343): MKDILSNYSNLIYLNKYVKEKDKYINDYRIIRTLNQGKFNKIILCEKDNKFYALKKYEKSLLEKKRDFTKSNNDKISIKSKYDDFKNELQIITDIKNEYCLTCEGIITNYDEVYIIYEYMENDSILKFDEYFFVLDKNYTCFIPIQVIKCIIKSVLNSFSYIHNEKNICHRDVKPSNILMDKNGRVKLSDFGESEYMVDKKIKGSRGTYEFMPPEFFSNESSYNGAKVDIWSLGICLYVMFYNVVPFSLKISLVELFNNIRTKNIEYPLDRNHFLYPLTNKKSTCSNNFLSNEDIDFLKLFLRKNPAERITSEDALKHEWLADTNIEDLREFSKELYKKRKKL
Chain of Plasmodium falciparum protein kinase 6 (PK6, PF3D7_1337100) (Q8IDW1 1-305): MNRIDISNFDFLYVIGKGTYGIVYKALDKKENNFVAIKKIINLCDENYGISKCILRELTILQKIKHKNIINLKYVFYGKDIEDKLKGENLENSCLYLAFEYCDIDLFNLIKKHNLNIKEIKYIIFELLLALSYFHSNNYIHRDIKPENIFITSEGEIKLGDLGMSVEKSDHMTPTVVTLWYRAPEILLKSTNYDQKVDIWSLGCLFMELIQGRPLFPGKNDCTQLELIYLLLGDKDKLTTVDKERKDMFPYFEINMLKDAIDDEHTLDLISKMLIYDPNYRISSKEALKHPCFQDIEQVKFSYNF
Chain of L-lactate dehydrogenase (Plasmodium falciparum (isolate CDC / Honduras)) (Q27743 whole entry, looked up): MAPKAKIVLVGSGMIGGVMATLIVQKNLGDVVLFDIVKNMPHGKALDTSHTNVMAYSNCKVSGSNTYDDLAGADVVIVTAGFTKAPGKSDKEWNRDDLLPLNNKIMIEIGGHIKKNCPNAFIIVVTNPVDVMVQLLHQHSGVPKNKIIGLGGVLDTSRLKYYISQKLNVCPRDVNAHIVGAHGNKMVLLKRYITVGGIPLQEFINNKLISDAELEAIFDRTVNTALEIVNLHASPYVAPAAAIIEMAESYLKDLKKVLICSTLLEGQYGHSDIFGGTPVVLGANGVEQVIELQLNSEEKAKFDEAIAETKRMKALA

Usually inhibition stands for the relative decrease from the control value, in per cent. Consider `COc1ccc2nccc([C@H](O)CN3CCC(NCc4cc(C)c5c(c4)OCCO5)CC3)c2n1`, for which the results for the growth inhibition in test [1] and in test [4] were 35% and 96% (active), respectively. Also, the inhibition in test [2] is 12%; in test [3], 3%. The outcome in test [5], in test [6], in test [7] and in test [8] was inactive.

For `O=C(OCc1ccccn1)c1nc2ccccc2[nH]1`, the growth inhibition in test [1] is 97% (active); in test [4] it was 92% (active). The inhibition in test [2] was 63% (active); in test [3] it was -2%. Moreover, the outcome in test [5], in test [6], in test [7] and in test [8] was inactive.

In the case of `COc1ccc(C(=O)NC2CCN(c3ccnc4cc(Cl)ccc34)C2)cc1` (stereo not drawn), the growth inhibition in test [1] and in test [4] was 100% (active) each time. Further, the inhibition is 31% in test [2] and 2% in test [3]. The result in test [5], in test [6], in test [7] and in test [8] was inactive.

For the compound `CC(C)(C)NCC(O)COc1ccc(Cl)cc1C1=NNC(=O)CC1` (stereo not drawn), the growth inhibition in test [1] was -1%; in test [4], 96% (active). The inhibition is 6% in test [2] and -2% in test [3]. Besides, the outcome in test [5], in test [6], in test [7] and in test [8] was inactive.

On to `COc1ccc(CN2CCCN(Cc3cccc(C(=O)Nc4ccc(C)c(F)c4)c3)CC2)cc1`, for which the values for the growth inhibition in test [1] and in test [4] were 10% and 83% (active), respectively. In addition, the inhibition was 49% in test [2] and -3% in test [3]. Also, the outcome in test [5], in test [6], in test [7] and in test [8] was inactive.

With `CCC1CN2CCc3cc(OC)c(OC)cc3C2CC1CC1NCCc2cc(OC)c(OC)cc21` (stereo not drawn), the growth inhibition in test [1] is 98% (active); in test [4] it was 103% (active). In addition, the inhibition was 42% in test [2] and -3% in test [3]. In addition, the outcome in test [5], in test [6], in test [7] and in test [8] was inactive.

In the case of `Nc1nc(N)c2c(ccc3c2ccn3Cc2ccc(OCc3ccccc3)cc2)n1`, the growth inhibition was 1% in test [1] and 98% (active) in test [4]. Also, the inhibition was 5% in test [2] and -2% in test [3]. The outcome in test [5], in test [6], in test [7] and in test [8] was inactive.

As for `O=C(/C=C/c1ccc(Cl)c(Cl)c1)NC1CCC(CN2CCC(c3nc4ccccc4n3CCCO)CC2)CC1` (stereo not drawn), the values for the growth inhibition in test [1] and in test [4] were 28% and 99% (active), respectively. For the same compound, the inhibition is 28% in test [2] and -5% in test [3]. The outcome in test [5], in test [6], in test [7] and in test [8] was inactive.

On to `CCCCNC(=O)[C@@H](NC(=O)c1ccc(O)c(-c2ccc(Cl)c(Cl)c2)c1)C(C)C`, for which the growth inhibition in test [1] is 98% (active); in test [4], 97% (active). The inhibition was -4% in test [2] and 2% in test [3]. Moreover, the result in test [5], in test [6], in test [7] and in test [8] was inactive.

For `O=[N+]([O-])c1ccc(NC(=NCCOc2ccccc2)Nc2ccccc2Br)c(O)c1`, the results for the growth inhibition in test [1] and in test [4] were 70% (active) and 88% (active), respectively. Also, the inhibition was 6% in test [2] and -9% in test [3]. In addition, the result in test [5], in test [6], in test [7] and in test [8] was inactive.

In the case of `CCc1cc([C@H]2O[C@@H](n3cnc4c(NCC(c5ccccc5)c5ccccc5)nc(NCCNc5ccccn5)nc43)[C@H](O)[C@@H]2O)on1`, the results for the growth inhibition in test [1] and in test [4] were 32% and 94% (active), respectively. Besides, the results for the inhibition in test [2] and in test [3] were 14% and -9%, respectively. Besides, the outcome in test [5], in test [6], in test [7] and in test [8] was inactive.

Take `O=C(Cc1ccccc1)NC1CCN(c2ccnc3cc(Cl)ccc23)C1` (stereo not drawn): the values for the growth inhibition in test [1] and in test [4] were 78% (active) and 101% (active), respectively. The inhibition is 6% in test [2] and -6% in test [3]. Moreover, the outcome in test [5], in test [6], in test [7] and in test [8] was inactive.

With `Cc1[nH]c(C)c(-c2cc3ccccc3o2)c(=O)c1Cl`, the growth inhibition is 13% in test [1] and 92% (active) in test [4]. Besides, the inhibition in test [2] was 1%; in test [3], -2%. The result in test [5], in test [6], in test [7] and in test [8] was inactive.

`CC(=O)c1c[nH]c2ccc(/C=C/C(=O)NC3CCC(CCN4CCc5ccc(C#N)cc5CC4)CC3)cc12` (stereo not drawn): the figures for the growth inhibition in test [1] and in test [4] were 98% (active) and 101% (active), respectively. In addition, the figures for the inhibition in test [2] and in test [3] were 11% and 9%, respectively. In addition, the outcome in test [5], in test [6], in test [7] and in test [8] was inactive.

In the case of `c1ccc(-c2csc(Nc3nc4cc5c(cc4s3)OCO5)n2)nc1`, the growth inhibition in test [1] is 99% (active); in test [4] it was 81% (active). The inhibition in test [2] is 46%; in test [3] it was -3%. Also, the outcome in test [5], in test [6], in test [7] and in test [8] was inactive.

Consider `O=C(Nc1ccc(-c2ccc(-c3nc4ccc(C(F)(F)F)cc4[nH]3)cc2)cc1)Nc1ccc(F)c(F)c1F`, for which the growth inhibition is 100% (active) in test [1] and 99% (active) in test [4]. Also, the inhibition was 39% in test [2] and 3% in test [3]. The result in test [5], in test [6], in test [7] and in test [8] was inactive.

With `Cc1sc2nc(CSc3ccccc3)nc(N3CCN(CC(=O)N4CCCC4)CC3)c2c1C`, the growth inhibition is 69% (active) in test [1] and 91% (active) in test [4]. Also, the inhibition in test [2] was 19%; in test [3], 2%. The result in test [5], in test [6], in test [7] and in test [8] was inactive.

For `O=S(=O)(ON=C1CCc2ccccc21)c1ccc(Cl)cc1`, the results for the growth inhibition in test [1] and in test [4] were 79% (active) and 100% (active), respectively. Also, the inhibition in test [2] is -2%; in test [3] it was 3%. Further, the result in test [5], in test [6], in test [7] and in test [8] was inactive.

As to `COc1ccccc1N(C)CCNc1cc(C)nc(Nc2ccccc2)n1`, the values for the growth inhibition in test [1] and in test [4] were 13% and 96% (active), respectively. In addition, the inhibition is 10% in test [2] and -1% in test [3]. In addition, the result in test [5], in test [6], in test [7] and in test [8] was inactive.

`CC(CN(C)C)Oc1ccc2[nH]c(-c3cccc(OCc4ccccc4)c3)nc2c1C#N` (stereo not drawn): the figures for the growth inhibition in test [1] and in test [4] were 94% (active) and 101% (active), respectively. Moreover, the inhibition is 57% (active) in test [2] and -2% in test [3]. In addition, the outcome in test [5], in test [6], in test [7] and in test [8] was inactive.

For the compound `Cc1c(F)cc(C(=O)NC2CC2)cc1-c1ccc2c(c1)c(C)nn2S(=O)(=O)c1cccs1`, the growth inhibition in test [1] was 92% (active); in test [4] it was 91% (active). Moreover, the inhibition was 34% in test [2] and -3% in test [3]. Further, the outcome in test [5], in test [6], in test [7] and in test [8] was inactive.
